# Several values for one entry are separate records, joined by “and”; a condition that tells them apart may be missing. Identical values can stand only once. Inconclusive results are not listed. Where a call stands in place of a potency, no number is given. Some compounds were tested as several samples or in several runs, with calls that do not always agree. Activity calls are given as the source filed them. Unless noted, calls come from the whole dose curve; as a rule, active = well fitted curve in the direction sought with a large enough effect in the repeat runs; inconclusive = weak or mixed curves; inactive = no such curve, though single readings can be large; an effect the other way counts as inactive or inconclusive.
# Columns and labels:
# [1] = A CellTox Green Cytotoxicity Assay to monitor cytotoxicity in HepG2 cells - 8 hour (AID 1224890); note: nearly all actives have a fitted effect of over 45% in size; note: potency is the fitted concentration of half-maximal effect
# Method in brief: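 Continuous culture of HepG2 cells with a membrane-impermeant DNA dye; rising fluorescence marks dead cells. Compound exposure lasted up to 40 h at 37 C, with reads every 8 h from 0 h.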
# [2] = qHTS assay to identify small molecule antagonists of the estrogen receptor alpha (ER-alpha) signaling pathway using the BG1 cell line in the presence of 0.1 nM 17-beta-estradiol - cell viability counter screen (AID 1259241); note: nearly all actives have a fitted effect of over 40% in size; note: potency is the fitted concentration of half-maximal effect
# Method in brief: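 Cytotoxicity counter-screen: live-cell protease activity measured by fluorescence (30 min reagent step) in the same wells. Cells were VM7Luc4E2 with endogenous ER-alpha and ERE-driven luciferase, treated 22 hr at 37C alongside 0.1 nM 17beta-estradiol final.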
# [3] = qHTS assay to identify small molecule antagonists of the androgen receptor (AR) signaling pathway using the MDA cell line in the presence of 0.5 nM R1881 - cell viability counter screen (AID 1259242); note: nearly all actives have a fitted effect of over 45% in size
# Method in brief: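 Fluorescence from CellTiter-Fluor, which reports protease activity of live cells, was read 30 min after reagent addition to MDA-kb2 cells that had been incubated 16 hr with compound and 0.5 nM R1881.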
# [4] = molecular target: Estrogen receptor (Homo sapiens) (UniProt P03372); assay: qHTS assay to identify small molecule antagonists of the estrogen receptor alpha (ER-alpha) signaling pathway using the BG1 cell line in the presence of 0.1 nM 17-beta-estradiol (AID 1259244); note: nearly all actives have a fitted effect of over 50% in size
# Method in brief: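 Quantitative high-throughput screen in VM7Luc4E2 cells: compound plus 0.1 nM E2 (final), 22 h, 37C, 5% CO2; ONE-Glo added, 30 min room temperature, luminescence measured.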
# [5] = qHTS assay to identify small molecule HDAC inhibitors (AID 1259364); note: nearly all actives have a fitted effect of over 45% in size; note: potency is the fitted concentration of half-maximal effect
# Method in brief: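 Endogenous HDAC class I/II activity was measured in wild-type HCT-116 cells by HDAC-Glo luminescence after 2 h compound treatment.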
# [6] = qHTS assay to identify small molecule HDAC inhibitors - cell viability counter screen (AID 1259365); note: series mostly up to about 92 µM; nearly all actives have a fitted effect of over 50% in size
# Method in brief: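 CellTiter-Glo luminescence (30 min, room temperature) reported viability after a 2 h compound exposure at 37 C. Cells: wild-type HCT-116, 1,500 per well, seeded the night before.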
# [7] = qHTS assay to identify small molecule agonists of the sonic hedgehog signaling (Shh) pathway - cell viability counter screen (AID 1259366); note: nearly all actives have a fitted effect of over 50% in size; note: potency is the fitted concentration of half-maximal effect
# Method in brief: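 Cytotoxicity counter screen: CellTiter-Fluor reagent added after 23 h compound exposure, then 1 h at 37C and fluorescence read. Cells were 3T3 Gli1-Luc, seeded 2,000 per well and dosed 4 h post-plating.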
# [8] = qHTS assay to identify small molecule antagonists of the sonic hedgehog signaling (Shh) pathway - cell viability counter screen (AID 1259367); note: nearly all actives have a fitted effect of over 55% in size; note: potency is the fitted concentration of half-maximal effect
# Method in brief: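 After a 4 hr settling period, 3T3 Gli1-Luc cells were treated with DMSO-dissolved chemicals and conditioned medium, kept 24 hr at 37C in 5% CO2, and assayed for viability by CellTiter-Fluor fluorescence following 1 hr reagent incubation.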
# [9] = qHTS assay to identify small molecule agonists of the sonic hedgehog signaling (Shh) pathway (AID 1259368; calls by dose curve;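 note: NIH/3T3-derived 3T3Gli1-Luc cells carrying a stable Gli1-driven firefly luciferase reporter; series mostly up to about 92 µM; nearly all actives have a fitted effect of over 15% in size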)
# Method in brief: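 Luminescent signal was taken as a measure of Gli1-controlled luciferase expression in stably transfected NIH/3T3-derived cells that had been treated for 24 hr with compounds delivered in DMSO.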
# [10] = qHTS assay to identify small molecule antagonists of the sonic hedgehog signaling (Shh) pathway (AID 1259369; calls by dose curve; note: nearly all actives have a fitted effect of over 45% in size; note: potency is the fitted concentration of half-maximal effect)
# Method in brief: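 Screening used 3T3Gli1-Luc cells at 2,000 per well, compounds delivered in DMSO, and conditioned medium as agonist stimulus; plates incubated 24hr at 37 C and 5% CO2 before a 30min luciferase step.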
# [11] = qHTS assay to identify small molecule agonists of the androgen receptor (AR) signaling pathway in the presence of an antagonist - cell viability counter screen (AID 1259379); note: nearly all actives have a fitted effect of over 25% in size; note: potency is the fitted concentration of half-maximal effect
# Method in brief: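 In MDA-kb2 cells (human breast carcinoma, MMTV-luciferase), compounds at 15 concentrations plus 3.0uM nilutamide; 16 hr, 37C, 0% CO2; CellTiter-Fluor fluorescence read for viability.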
# [12] = qHTS assay to identify small molecule agonists of the estrogen receptor beta (ER-beta) signaling pathway - cell viability counter screen (AID 1259380); note: nearly all actives have a fitted effect of over 30% in size; note: potency is the fitted concentration of half-maximal effect
# Method in brief: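 Viability of ER-beta-UAS-bla HEK293T cells was determined by CellTiter-Glo luminescence following 16 hr treatment with test compounds at 37C.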
# [13] = qHTS assay to identify small molecule antagonists of the estrogen receptor beta (ER-beta) signaling pathway - cell viability counter screen (AID 1259382); note: nearly all actives have a fitted effect of over 55% in size; note: potency is the fitted concentration of half-maximal effect
# Method in brief: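 Tox21 10K library tested in qHTS format on ER-beta-bla HEK293T cells stimulated with 1nM E2; 16 hr treatment at 37C. Same-well CellTiter-Glo luminescence served as the cell viability measure.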
# [14] = molecular target: Estrogen receptor (Homo sapiens) (UniProt P03372); assay: qHTS assay to identify small molecule agonists of the estrogen receptor alpha (ER-alpha) signaling pathway in the presence of an antagonist (AID 1259383; calls by dose curve; note: nearly all actives have a fitted effect of over 15% in size; note: potency is the fitted concentration of half-maximal effect; for activation: top concentration of the series differs between compounds)
# Method in brief: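 In VM7Luc4E2 cells, 4,000 per well, compounds at 15 concentrations were co-incubated 22hr at 37C with 10.0nM final ICI-182,780. Luminescence from the stably transfected 4×ERE-luciferase reporter was recorded 30min after ONE-Glo addition.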
# [15] = qHTS assay to identify small molecule agonists or antagonists of the thyroid stimulating hormone receptor (TSHR) signaling pathway - wild type cell line counter screen (AID 1259384; calls by dose curve)
# Method in brief: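 Wild-type HEK293 cells were plated 18 h at 37 C/5% CO2, pin-dosed with compound plus Ro20-1724 medium, held 30 min at room temperature, then given cAMP-d2 and anti-cAMP-cryptate; fluorescence was read after 1 h. Fifteen concentrations, triplicate.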
# [16] = molecular target: Estrogen receptor beta (Homo sapiens) (UniProt Q92731); assay: qHTS assay to identify small molecule agonists of the estrogen receptor beta (ER-beta) signaling pathway (AID 1259377; active = well fitted activation curve with a large enough effect in the signal ratio in the repeat runs, not every such curve was filed as active; the % refers to the signal ratio)
# Method in brief: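 Ratiometric beta-lactamase FRET read-out came after 2 h substrate loading at room temperature. It followed 16 h compound treatment at 37C of GripTite HEK293T cells carrying a UAS-bla reporter, plated in 2% charcoal-stripped FBS medium.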
# [17] = molecular target: Estrogen receptor beta (Homo sapiens) (UniProt Q92731); assay: qHTS assay to identify small molecule antagonists of the estrogen receptor beta (ER-beta) signaling pathway (AID 1259378; active = well fitted inhibition curve with a large enough effect in the signal ratio in the repeat runs, not every such curve was filed as active; the % refers to the signal ratio; note: potency is the fitted concentration of half-maximal effect)
# Method in brief: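 ER-beta-UAS-bla HEK293T (GripTite) cells in 2% charcoal-stripped FBS medium were preincubated 6 hr at 37C, dosed with compound, then stimulated with 1 nM E2 (final) for 16 hr; beta-lactamase reporter read by B/G FRET fluorescence after 2 hr substrate loading.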
# [18] = qHTS assay to identify small molecule phospholipidosis (PLD) inducers (AID 1259344; active = well fitted curve in the direction sought with a large enough effect; an effect the other way counts as inactive or inconclusive)
# Method in brief: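 HepG2 cells grown on collagen I take up LipidTOX Red while exposed to compound for 24 h; after fixation they are imaged at 20x and pit metrics are extracted.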
# Estrogen receptor beta (Homo sapiens), sequence (Q92731 whole entry, looked up): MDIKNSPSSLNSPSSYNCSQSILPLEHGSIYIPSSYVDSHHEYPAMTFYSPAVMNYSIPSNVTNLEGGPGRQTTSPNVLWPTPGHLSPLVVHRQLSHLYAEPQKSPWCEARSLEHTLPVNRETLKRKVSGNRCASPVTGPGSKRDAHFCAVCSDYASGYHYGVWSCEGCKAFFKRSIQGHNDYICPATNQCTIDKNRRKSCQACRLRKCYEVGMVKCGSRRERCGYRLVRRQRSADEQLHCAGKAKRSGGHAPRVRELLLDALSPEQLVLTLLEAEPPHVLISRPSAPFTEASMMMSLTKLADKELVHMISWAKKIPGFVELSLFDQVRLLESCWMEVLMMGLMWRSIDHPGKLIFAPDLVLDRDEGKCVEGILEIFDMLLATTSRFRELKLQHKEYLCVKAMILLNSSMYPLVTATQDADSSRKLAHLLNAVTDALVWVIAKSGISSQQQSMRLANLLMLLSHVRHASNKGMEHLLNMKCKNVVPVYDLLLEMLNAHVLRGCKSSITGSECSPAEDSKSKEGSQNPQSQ
# Estrogen receptor (Homo sapiens), sequence (P03372 whole entry, looked up): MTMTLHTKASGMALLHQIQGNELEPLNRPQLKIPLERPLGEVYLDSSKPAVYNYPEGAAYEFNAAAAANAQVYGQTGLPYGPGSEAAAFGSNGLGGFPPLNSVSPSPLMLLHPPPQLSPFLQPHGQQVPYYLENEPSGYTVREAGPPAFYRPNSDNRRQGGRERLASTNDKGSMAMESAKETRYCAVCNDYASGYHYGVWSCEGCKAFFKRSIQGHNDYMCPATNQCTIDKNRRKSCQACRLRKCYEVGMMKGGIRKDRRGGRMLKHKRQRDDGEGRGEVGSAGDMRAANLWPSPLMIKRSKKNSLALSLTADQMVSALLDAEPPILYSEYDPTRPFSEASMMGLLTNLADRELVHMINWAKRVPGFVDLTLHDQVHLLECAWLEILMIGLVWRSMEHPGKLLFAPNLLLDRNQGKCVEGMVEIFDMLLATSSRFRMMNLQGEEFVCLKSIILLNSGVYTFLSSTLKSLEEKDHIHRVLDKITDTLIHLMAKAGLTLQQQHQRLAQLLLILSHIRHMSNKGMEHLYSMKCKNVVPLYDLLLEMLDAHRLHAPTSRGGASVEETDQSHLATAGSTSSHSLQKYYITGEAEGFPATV
Compound,Potency [1],Potency [2],Potency [3],Potency [4],Potency [5],outcome [6],Potency [7],Potency [8],Potency [9],Potency [10],Potency [11],Potency [12],Potency [13],Potency [14],outcome [15],Potency [16],Potency [17],Potency [18],"activity, negative = inhibition [17]",cAMP activity change [15]
CC(C)OC=O,inactive,inactive,inactive,inactive,inactive,inactive,inactive,inactive,inactive,32.6 µM (active) and inactive,inactive,inactive,inactive,inactive,inactive,–,–,–,–,–
O=C(OCc1ccccc1)c1ccccc1O,inactive,inactive,inactive,inactive,24.2 µM (active) and 24.3 µM (active),inactive,inactive,inactive,inactive,inactive,inactive,inactive,inactive,–,inactive,inactive,inactive,–,–,–
CCCCCCCCCCCO,inactive,inactive,inactive,inactive,inactive,inactive,inactive,inactive,inactive,inactive,inactive,inactive,inactive,–,inactive,inactive,inactive,–,–,–
O=C(c1ccccc1)c1ccc(O)cc1O,inactive,inactive,inactive,inactive,inactive,inactive,inactive,55.5 µM (active) and inactive,inactive,27.8 µM (active),inactive,inactive,62.3 µM (active) and inactive,19.7 µM (active) and 30.6 µM (active),inactive,–,–,–,–,–
C[Si](C)(C)O[Si](C)(C)C,inactive,inactive,inactive,–,inactive,inactive,inactive,inactive,inactive,inactive,inactive,inactive,inactive,–,inactive,inactive,inactive,inactive,–,–
O=C(/C=C/C=C/c1ccc2c(c1)OCO2)N1CCCCC1,inactive,inactive,inactive,inactive,9.71 µM (active) and 8.63 µM (active),inactive,inactive,inactive,–,inactive,inactive,–,inactive,inactive and 2.17 µM (active),inactive,inactive,–,–,–,–
O=[N+]([O-])c1ccc2c(c1)Cc1ccccc1-2,inactive,inactive,inactive,inactive,inactive,inactive,inactive,inactive,inactive,inactive,inactive,inactive,inactive,inactive,inactive,inactive,inactive,–,–,–
Nc1ccc(S(=O)(=O)Nc2cnc3ccccc3n2)cc1,inactive,inactive,inactive,–,inactive,inactive,inactive,inactive,inactive,inactive,inactive,inactive,inactive,–,inactive,inactive,inactive,inactive,–,–
Cc1c(OCC(F)(F)F)ccnc1CS(=O)c1nc2ccccc2[nH]1 (stereo not given),inactive,inactive,inactive,–,inactive,inactive,inactive,inactive,inactive,inactive,inactive,inactive,inactive,–,inactive,inactive,–,inactive,–,–
CCC(C)c1ccccc1O (stereo not given),inactive,inactive,inactive,–,inactive,inactive,inactive,inactive,inactive,inactive,inactive,inactive,inactive,–,inactive,inactive,inactive,–,–,–
NC=O,inactive,inactive,inactive,–,inactive,inactive,inactive,inactive,inactive,inactive,inactive,inactive,inactive,–,–,inactive,inactive,–,–,–
Cc1cc2nc3c(=O)[nH]c(=O)nc-3n(C[C@H](O)[C@H](O)[C@H](O)CO)c2cc1C,43.2 µM (active) and 40.5 µM (active) and 11.7 µM (active),–,–,–,inactive,inactive,–,–,inactive,inactive,–,inactive,inactive,–,–,inactive,–,inactive,-6.01% [at 19 µM] (inactive),-5.16% [at 18.9 µM] (inactive)
COc1cccc2c1C(=O)c1c(O)c3c(c(O)c1C2=O)C[C@@](O)(C(=O)CO)C[C@@H]3O[C@H]1C[C@H](N)[C@H](O)[C@H](C)O1,inactive,11.9 µM (active),–,inactive,inactive and 11.9 µM (active),inactive,967 nM (active) and 9.44 µM (active),967 nM (active) and 6.68 µM (active),inactive,38.5 nM (active) and 531 nM (active),15.3 µM (active) and 11.9 µM (active),inactive and 473 nM (active),inactive,–,inactive,inactive,1.93 µM (active) and 11.9 µM (active),inactive,–,–
c1ccc(Nc2ccccc2)cc1,inactive,inactive,inactive,–,inactive,inactive,inactive,inactive,inactive,inactive,43.2 µM (active) and inactive,inactive,inactive,–,inactive,inactive,24.3 µM (active) and inactive,–,–,–
CCCC(=O)O,inactive,inactive,inactive,–,inactive,inactive,inactive,inactive,inactive,inactive,inactive,inactive,inactive,–,inactive,–,–,inactive,–,–
